Test results published in PubChem BioAssay AID2472 (National Center for Advancing Translational Sciences (NCATS), 2010).
Hit rate of the full screen: of about 290,000 compounds, about 2,000 (0.69%) were called active. Cut-off read from the data, not from the text of the source: active = activity change below about -30%; inactive = the rest, inconclusive results apart. The entries come from a sample that favours actives as a whole.

Experiment: qHTS Assay for Inhibitors of Fructose-1,6-bisphosphate Aldolase from Giardia Lamblia: Coupling assay counterscreen
Conditions: coupling enzyme system counterscreen, AmpLite Red fluorescence; at 58.2 µM (top of the series)
Outline: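 Final compound at 57.5 uM, incubated 10 min at RT with coupling enzyme reagent (glyceraldehyde-3-phosphate), then 20 min with substrate and AmpLite Red detection. Fluorescence read at 525/598 nm; tests interference with the coupling assay, not aldolase inhibition.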
% is set by controls: 0 for no effect and ±100 for the full control effect.

| Structure (SMILES) | activity change, negative = inhibition |
| --- | --- |
| COC(=O)c1ccc(OCC(=O)NC(C)(C)C)cc1 | -2.25% (inactive) |
| CCCc1c(C(=O)Nc2ccc(F)cc2)cnn1-c1ccccc1 | -6.8% (inactive) |
| COc1ccc(C2CC(O)(c3ccccc3)Oc3cc(C)cc(C)c32)cc1 (stereo not given) | -4.71% (inactive) |
| COc1ccc2[nH]cc(CCNc3ncnc4ccc(-c5ccccc5CN(C)C)cc34)c2c1 | -1.31% (inactive) |
| Cc1ccc(/C=C(\C#N)C(=O)Nc2cccc3ncccc23)o1 | -39% (active) |
| CCCCC/C=C\C/C=C\C/C=C\CCCCCCC(N)=O | 2.69% (inactive) |
| Cc1ccc(/C=N/NC(=O)CNC(=O)COc2ccccc2)o1 | 0.654% (inactive) |
| CC(=O)Nc1ccc(NC(=O)C2CCCN(S(=O)(=O)c3ccc(Cl)cc3)C2)cc1 (stereo not given) | 1.51% (inactive) |
| C=CCOc1ccccc1/C=N/NC(=O)Cc1ccccc1 | 3.68% (inactive) |
| O=C1C2C(c3ccccc3)CC=CC2C(c2ccoc2)N1Cc1ccccc1 (stereo not given) | 8.25% (inactive) |
| Cn1c(=O)c2cn(-c3cccc4ccccc34)cc2n(C)c1=O | -34.2% (active) |
| Clc1ccccc1-c1cc(NCCN2CCOCC2)ncn1 | 2.16% (inactive) |
| C=CC1=C2C=C(C3CC3)N(C(CO)CO)C=C2C(=O)C(C)(OC(=O)c2ccco2)C1=O (stereo not given) | -18.7% (inactive) |
| O=C(N/N=C/c1c(Cl)[nH]c2ccccc12)c1sc2ccccc2c1Cl | -8.68% (inactive) |
| Cc1coc2c(O)cc3c(c12)OC1(N2CCCCC2)C(=O)NCCCC31 (stereo not given) | -43.7% (active) |
| CCC1Sc2ccc(S(=O)(=O)CCC(=O)NCc3cccs3)cc2NC1=O (stereo not given) | -3.89% (inactive) |
| Cc1ccc(S(=O)(=O)c2c(N)n(C)c3nc4ccccc4nc23)cc1 | -4.65% (inactive) |
| O=C(O)c1cc(S(=O)(=O)NC2CCCc3ccccc32)ccc1O (stereo not given) | 20.1% (inactive) |
| CCOC(=O)c1c(C)[nH]c(C(=O)NCc2ccccc2OC)c1C | 6.66% (inactive) |
| CCOC(=O)c1ccccc1NC(=O)COC(=O)CCC(=O)N1CCOCC1 | 1.14% (inactive) |
| Oc1c(C=Nc2cccc3nsnc23)ccc2ccccc12 | -48.9% (active) |
| COC(=O)CCCC1=CC2=CC(=O)C(C)(OC(=O)c3cccs3)C(=O)C2=CN1c1ccc(CO)cc1 (stereo not given) | 1.62% (inactive) |
| C=CC(C1=CC(=O)C=CC1=O)c1ccc(O)cc1 (stereo not given) | -27% (inactive) |

| Structure (SMILES) | activity change, negative = inhibition |
| --- | --- |
| COc1c(O)c2c(=O)cc(OC)c3c4c(OC)cc(=O)c5c(O)c(OC)c6c(c(c1C[C@@](C)(O)[C@H]6C(C)=O)c23)c54 | -12.5% (inactive) |
| CN(C)C(=O)CSc1n[nH]c(-c2ccco2)n1 | -32.9% (active) |
| COc1cccc(OCc2cc(C(=O)N3CCN(C(=O)c4ccco4)CC3)no2)c1 | -0.102% (inactive) |
| O=[N+]([O-])c1ccc(N=Cc2c(O)ccc3ccccc23)cc1 | -37.8% (active) |
| COc1ccc(CNC(=O)Cc2ccc(-c3ccccc3)cc2)cc1OC | 0.562% (inactive) |
| O=S(=O)(Nc1cccc(Oc2ccc(Cl)cc2)n1)c1ccc(F)cc1 | 3.65% (inactive) |
| COc1ccccc1S(=O)(=O)c1c(C)cc(C)[nH]c1=O | 0.55% (inactive) |
| COc1ccc(C(=O)CCc2ccccc2O)c(OC)c1 | -0.998% (inactive) |
| Cc1cc(C)cc(C(=O)NCCN2CCOCC2)c1 | 0.78% (inactive) |
| COc1cc(Cl)c(C)cc1NC(=O)CN1CCCCCC1 | 0.688% (inactive) |
| CC(C)(C)c1ccc(SCCc2ccncc2)cc1 | 1.38% (inactive) |
| C=C1/C(=C\C=C2\CCCC3(C)C2CCC3C(C)/C=C/C(O)C2CC2)CC(O)CC1O (stereo not given) | -0.462% (inactive) |
| Cc1cccc(C(=O)Nc2nnc(S(=O)(=O)N3CCCCCC3)s2)c1 | -16.7% (inactive) |
| Cc1ccc(-c2ccnc3[nH]n(-c4ccccc4)c(=O)c23)cc1 | 2.09% (inactive) |
| O=C(Nc1cccc([N+](=O)[O-])c1)N1CCc2ccccc2C1 | -5.24% (inactive) |
| c1ccc2c(Nc3ccncc3)nc(-c3ccc4c(c3)OCO4)nc2c1 | -0.804% (inactive) |
| Cc1ccc(C(=O)NCCN2CCOCC2)cc1C | 3.18% (inactive) |
| COc1ccc2c(c1)C=CC1(O2)N(CCO)c2ccccc2C1(C)C (stereo not given) | -47.2% (active) |
| COc1ccc(C(=O)N2CCC3(CC2)CCN(c2ccccn2)CC3)cc1 | -4.93% (inactive) |
| COc1ccc(OC)c(-n2cc3c(=O)n(C)c(=O)n(C)c3c2)c1 | -33.3% (active) |
| O=C(Nc1cc(C(=O)Nc2ccc(S(=O)(=O)O)cc2)cc(C(=O)Nc2ccc(S(=O)(=O)O)cc2)c1)Nc1cc(C(=O)Nc2ccc(S(=O)(=O)O)cc2)cc(C(=O)Nc2ccc(S(=O)(=O)O)cc2)c1 | 4.94% (inactive) |
| Cc1cc(CNC(=O)C2CCC(=O)N(CCc3ccc(Cl)cc3)C2)no1 (stereo not given) | 2.61% (inactive) |
